# Test results reported in PubChem BioAssay AID651702 (NMMLSC, 2012).
# The campaign covered roughly 360,000 compounds. About 2,400 (0.67%) were called active. The list comes from a sample in which actives are over-represented; it also holds similar structures and randomly drawn compounds. Values without a mark were called inactive.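 How the source made its calls: active means inhibition above about 55% (limit read from the data); inconclusive means no clear call, values can overlap the other calls; inactive means the rest.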
# Experiment: LAMP-1 surface exposure blockers, TALL-104 cells – cell-based, flow cytometry, MLPCN library, primary screen (AID 651702)
# Details: TALL-104 LAMP-1 surface exposure, at 10 µM, stronger effect = higher value, cells stimulated with thapsigargin and PMA
row,Compound,inhibition
1,CCOC(=O)C1(CCOC)CCN(Cc2cc3ccccc3s2)CC1,0.4%
2,COc1cccc(CNc2nc(NCc3cccs3)nc3ccsc23)c1,21%
3,CC(C)(O)C#Cc1ccc(CN2CCC(CO)(CCc3ccccc3)CC2)cc1,-3%
4,COc1ccc(OC)c(CN2C(=O)CCC2(C)c2nnnn2Cc2ccccc2)c1 (stereo unspecified),-8.5%
5,O=S(=O)(Nc1ccc(O)c2ccccc12)c1ccc(OC(F)(F)F)cc1,60.2% (active)
6,Cn1c(SCc2nc3ccccc3s2)nnc1-c1ccc2c(c1)OCO2,-6.5%
7,COc1cccc(CN(C)CC(=O)Nc2ccccc2C(=O)Nc2ccccc2)c1,8.4%
8,Cc1c(NC(=O)c2cc(-c3ccc(Cl)s3)nc3ccccc23)c(=O)n(-c2ccccc2)n1C,8.8%
9,COc1ccccc1NC(=O)C(C)OC(=O)c1ccc(-n2cnnn2)cc1 (stereo unspecified),2.1%
10,CC1CC(C)CN(CCOc2cccc3ccccc23)C1 (stereo unspecified),7.6%
11,COc1ccc2cc(-c3[nH]ncc3CNCCn3nc(C)cc3C)ccc2c1,18.3%
12,COc1ccc2c(c1)c(C(=O)N/N=C/c1cccs1)c(C)n2C,0.8%
13,Cc1cccc(C)c1NC(=O)COC(=O)c1ccccc1O,-9.6%
14,COc1cccc(CNc2nc(NCc3ccccc3OC)nc3ccsc23)c1,73.8% (active)
15,O=C(NCC1CCCO1)C(C(=O)c1ccccc1)n1cc(Cl)ccc1=O (stereo unspecified),1.4%
16,Cc1ccc(S(=O)(=O)N2CCC(=O)N([C@H](COCc3ccccc3)C(C)C)CC2)cc1,-7.5%
17,O=C(Cn1ncc2c3ccccc3n(Cc3ccccc3)c2c1=O)NCCCN1CCOCC1,0.7%
18,O=C(CN1C(=O)NC2(CCCCCC2)C1=O)NCc1cccs1,-5.2%
19,O=C(NCCN1CCOCC1)c1cccc(S(=O)(=O)Nc2ccc(F)cc2)c1,-1.1%
20,O=C(NCc1cccnc1)c1ccc(CS(=O)(=O)c2ccc(Br)cc2)o1,2.2%
21,CN(c1ccccc1)S(=O)(=O)c1ccc(C(=O)NCCc2ccccc2)cc1,70.8% (active)

row,Compound,inhibition
1,O=C(CSc1nnc(-c2ccoc2)o1)N1CCOCC1,-6.6%
2,CC(=O)OCC(=O)C1(O)CCC2C3CC(C)C4=CC(=O)CCC4(C)C3C(O)CC21C (stereo unspecified),-8.4%
3,CCCCN(CCCC)CC(O)Cn1c2ccccc2c(=O)c2ccccc21 (stereo unspecified),11.9%
4,COc1cc2c(cc1OC)C(c1ccccc1Br)NC(=O)C2 (stereo unspecified),1.4%
5,Oc1ccc2ccccc2c1N=Nc1nccs1,61.9% (active)
6,COC(=O)C1=C(C)N(Cc2ccccc2)C(=NCCCOC(C)C)N[C@H]1c1ccccc1,-2.7%
7,CCCCN1CC(COCc2ccccc2)OCCS1(=O)=O (stereo unspecified),-5.6%
8,Cc1cnc(C(=O)OCC(=O)NCCCc2ccccc2)cn1,-0.1%
9,O=C(COc1coc(CN2CCN(c3ccccc3)CC2)cc1=O)Nc1ccccc1F,10.5%
10,O=C(CC(n1cncn1)C(Cl)(Cl)Cl)c1ccc([N+](=O)[O-])cc1 (stereo unspecified),67.9% (active)
11,CN1CCN(C2=NCCO2)CC1,-6.4%
12,CN(C)C(CNC(=O)c1ccc(OCc2cn3ccccc3n2)cc1)c1ccco1 (stereo unspecified),-4.3%
13,CC(CC(=O)Nc1cc(C(F)(F)F)ccc1Cl)c1ccccc1 (stereo unspecified),83.7% (active)
14,COc1ccc(-c2cc(NC=O)c3ncc(-c4ccccc4)n3c2)cc1OC,81.8% (active)
15,COc1ccc(-c2cc(C(=O)N(C)Cc3ccccc3)c3ccccc3n2)cc1,74.5% (active)
16,O=C(COC(=O)/C=C/c1cccc(Cl)c1)NCc1cccs1,18.2%
17,Nc1cc(N)nc(SCc2ccc(Cl)cc2)n1,0.3%
18,CC(=O)C[C@H](O)CC(=O)[C@@H]1OC(=O)[C@@H](C)C/C=C\Cc2ccccc21,-0.2%
19,Cc1ccccc1CSc1nnc(CCCCCNC(=O)OC(C)(C)C)o1,-4.6%
20,Cc1c(CN2CCC(CO)(CCOc3ccccc3)CC2)[nH]c2ccc(Cl)cc12,64.1% (active)
21,CCN(CC)CCCC(C)n1c2nc(=O)[nH]c(=O)c-2nc2cc(Cl)ccc21 (stereo unspecified),-0.7%

row,Compound,inhibition
1,COc1ccc(NC(=O)C(C)SCc2ccccc2)cc1 (stereo unspecified),-0.5%
2,O=C(COc1ccc(Cl)cc1)N1CCN(c2cccc(C(F)(F)F)c2)CC1,58.7% (active)
3,COc1ccc(C23NCCN2C(=O)c2ccccc23)cc1 (stereo unspecified),8.9%
4,COc1cccc(-c2sc3ccc(OC)cc3c2-c2ccc(OCCN3CCCCC3)cc2)c1,14.7%
5,Cc1ccc(-c2cnc(NC(=O)CCC(=O)N(C)Cc3ccccc3)n2C)cc1,-1.9%
6,CC(=O)Nc1ccc(NC(=O)CSc2nnnn2C2CCCCC2)cc1,-2.8%
7,CCOc1ccc(NC(=O)CN(C)C(=O)CCSc2ccc(F)cc2)cc1OCC,14.3%
8,Cc1ccc2[nH]cc(CCNC(=O)C3CCCCC3)c2c1,-2.8%
9,O=C(NC1=CC(=O)c2ccccc2C1=O)c1ccccc1,108% (active)
10,O=S(=O)(Nc1ccc(OC(F)(F)F)cc1)c1cccc2nonc12,-6.5%
11,Cn1cnc(S(=O)(=O)Nc2ccc3c(c2)OCCO3)c1,5.9%
12,CC(C)N1C(=O)c2ccccc2NC(=O)C1C(=O)NCc1cccs1 (stereo unspecified),16.2%
13,CCCCn1c(-c2cccc(C)c2)nc2cc3[nH]c(=O)c(C(C)C)nc3cc21,7.2%
14,CCCN(CCC)c1nc2c(C)cccn2c(=O)c1/C=C1/SC(=S)N(Cc2ccco2)C1=O,57.2% (active)
15,COc1ccc(C(O)c2nc(-c3ccc(OC)nc3)cs2)cc1 (stereo unspecified),-0.4%
16,CCCCC[C@H](C)N1C[C@@H](COCc2ccccc2)Oc2cc(N3CCC[C@@H]3CO)ccc2S1(=O)=O,0.2%
17,Cc1cc(C)n(CCNC(=O)CC2C(=O)NCCN2Cc2ccc(C)o2)n1 (stereo unspecified),-10.6%
18,CC1Cc2nc(SCC(=O)Nc3ccccc3F)n(C)c(=O)c2S1 (stereo unspecified),3.3%
19,CC(CCc1ccc(O)cc1)NCc1ccc(Cl)cc1Cl (stereo unspecified),3.5%
